Source: PubChem BioAssay (Sanford-Burnham Center for Chemical Genomics)
ER stress death = protection against thapsigargin ER stress killing – CSM14.1 cells, ATP luminescence, primary screen; CSM14.1 thapsigargin ER stress survival; relative survival (cellular ATP), % at 15 µg/mL (by protocol); 48,000 tested, 0.33% active;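 active = survival measured by cellular ATP above 50% at 15 µg/ml in the first screen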;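 also: cell death triggered by about 15 µM thapsigargin; ATP read 24 h after thapsigargin was added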
Of the large screens only hits and unclear results are named; the others gave an inactive call. Many of the other results were omitted from the sample, so hits are more common in it than they were.

O=C(/C=C/c1cc(Br)cs1)Nc1cccc2cccnc12	none
Cc1c(Cl)cccc1N1C(=O)c2ccccc2C1=O	none
Cc1ccc(NC(=O)CC(=O)NN)cc1	none
COc1ccc(C2CC(=O)C3=C(C2)Nc2ccccc2NC3c2ccc(Cl)c(Cl)c2)cc1OC (configuration not stated)	none
COc1cc2c(cc1NCc1ccc([N+](=O)[O-])cc1)oc1ccccc12	none
COc1ccc(C2CC(=O)C3=C(C2)Nc2ccccc2NC3c2ccc(OCc3ccccc3)c(OC)c2)cc1OC (configuration not stated)	ER stress death 125.1
Cc1ccccc1C(=O)NNC(=O)C(C)C	none
COc1ccc(CN2CCN(C(=O)c3ccccc3OC)CC2)cc1OCc1ccccc1	none
Cc1[nH]n(-c2ccccc2)c(=O)c1C(c1ccccc1C(F)(F)F)c1c(C)[nH]n(-c2ccccc2)c1=O	none
Cc1ccc(-c2nc(-c3cccnc3)no2)cc1[N+](=O)[O-]	none
COc1ccc(CN2CCN(Cc3cc(OC)ccc3O)CC2)cc1	none
Cc1cccc(N2CCN(S(C)(=O)=O)CC2)c1C	none
COc1cc(/C=C2\SC(N)=NC2=O)cc(Br)c1OCc1cccc2ccccc12	none
COc1cc(OC)c([N+](=O)[O-])cc1/C=C1\C=C(c2ccc(Br)cc2)OC1=O	none
Cc1ccc(NC(=O)COc2ccc(Cl)cc2Cl)cc1N(C)C	none
CCOC(=O)c1c(-c2ccc(OCC)cc2)csc1N	none
CCn1c2ccccc2c2cc(CN3CCN(C(=O)CC(C)C)CC3)ccc21	ER stress death 63
COc1cccc(-c2nc(-c3ccc4c(c3)-c3ccccc3S4(=O)=O)c(-c3ccccc3)[nH]2)c1OC	none
O=C(NCc1ccncc1)c1cccs1	none
OC(c1ccccc1)(c1ccccc1)c1ccnn1-c1ccccc1	none
CCOC(=O)CP(=O)(c1ccccc1)c1ccccc1	none
Cc1ccn2c(-c3csc(Nc4cccc(O)c4)n3)c(C)nc2c1	none
COc1cc(CN2CCN(C(=O)c3ccc([N+](=O)[O-])cc3)CC2)cc(OC)c1OC	none
Cc1ccc(C(=O)c2ccc(Br)cc2)cc1S(=O)(=O)NCc1ccccc1	none
Cc1ccc(C2(c3ccc(C)cc3)CC2C(=O)Nc2cccnc2)cc1 (configuration not stated)	ER stress death 78.5
CCc1ccc(C2Nc3ccccc3NC3=C2C(=O)CC(c2ccc(OC)c(OC)c2)C3)cc1 (configuration not stated)	ER stress death 89.1
CCCOc1ccc(C2Nc3ccccc3NC3=C2C(=O)CC(c2ccc(OC)c(OC)c2)C3)cc1 (configuration not stated)	ER stress death 103.4
COc1ccccc1C(=O)Nc1nc2ccc([N+](=O)[O-])cc2s1	none
Ic1ccc(N=Cc2ccc(OC3CSC3)cc2)cc1	none
COc1ccc(/C=N/OCC(=O)N2CCN(C(c3ccccc3)c3ccccc3)CC2)cc1OC	ER stress death 116.3
Cc1ccc(NC(=O)/C=C/c2ccccc2)cc1	none
COc1ccc(C(=O)N/C(=C/c2ccc(Br)cc2)c2nc3ccccc3[nH]2)cc1	none
COc1ccc(C2CC(=O)C3=C(C2)Nc2ccccc2NC3c2cc(C)ccc2C)cc1 (configuration not stated)	ER stress death 116
COc1cc(CN2CCN(C(=O)c3ccc(-c4ccccc4)cc3)CC2)cc(OC)c1OC	ER stress death 75
COc1ccc(CN2CCN(C(=O)c3cccs3)CC2)cc1OC	none
Cc1ccc(-c2nc(-c3cc4cc([N+](=O)[O-])c(O)cc4oc3=O)cs2)cc1	none
Cc1ccc(-c2nc3ccc(C)cn3c2NC(=O)c2ccc(Cl)cc2)cc1	none
CCn1c2ccccc2c2cc(CN3CCN(Cc4ccc(OC)c(Br)c4)CC3)ccc21	none
Cc1ccc(S(=O)(=O)N(CC(=O)NC2CCCC2)c2cccc(Cl)c2)cc1	none
COc1ccc(C2CC(=O)C3=C(C2)Nc2ccccc2NC3c2ccccc2Br)cc1OC (configuration not stated)	none
CCOc1ccc(-c2c(C#N)c(N)n3c(nc4ccccc43)c2C#N)cc1OC	none
Cc1nnc(SCC(=O)N2c3ccccc3C(C)(c3ccc(Br)cc3)CC2(C)C)s1 (configuration not stated)	none
CCOc1ccc(Nc2nc(-c3c(C)nc4cc(C)ccn34)cs2)cc1	ER stress death 96
COc1ccc(C2CC(=O)C3=C(C2)Nc2ccccc2NC3c2ccncc2)cc1OC (configuration not stated)	none
COc1ccc(C2CC(=O)C3=C(C2)Nc2ccccc2NC3c2cccc3ccccc23)cc1OC (configuration not stated)	none
COC(=O)c1ccc(/C=C2\SC(=S)N(Nc3ccccc3)C2=O)cc1	none
COc1ccc(C2CC(=O)C3=C(C2)Nc2ccccc2NC3c2cc(Br)ccc2OC)cc1OC (configuration not stated)	ER stress death 111.8
O=C(CC(=S)c1cccs1)c1ccncc1	ER stress death 61
CCOc1cc(C2C(C(=O)OCC3CCCO3)=C(C)NC3=C2C(=O)CCC3)cc([N+](=O)[O-])c1O (configuration not stated)	none
CCN(CC)c1ccc(NC(=O)CCN2C(=O)c3ccccc3C2=O)cc1	none
COc1ccc(C(=O)N2CCN(Cc3cc(OC)c(OC)c(OC)c3)CC2)cc1OC	none
O=C(c1ccc([N+](=O)[O-])cc1)N1CCN(Cc2cccc(Cl)c2)CC1	none
O=C(c1ccc([N+](=O)[O-])cc1)N1CCN(Cc2cccc3ccccc23)CC1	ER stress death 63
N#CC1=C(N)Oc2cc(N)ccc2C1C1CC=CCC1 (configuration not stated)	none
CC(=O)Oc1ccc(C(=O)Nc2cccc(-c3nc4ccccc4o3)c2)cc1	none
COc1cc(/C=C2/SC(=S)N(C)C2=O)ccc1OCc1cccc2ccccc12	none
Cc1cc(NCc2ccc3c(c2)OCO3)ccc1Br	none
CSc1ccc(C2Nc3ccccc3NC3=C2C(=O)CC(c2ccccc2)C3)cc1 (configuration not stated)	ER stress death 91
O=C1C2C3C=CC(C3=C3CCCC3)C2C(=O)N1Cc1ccccc1 (configuration not stated)	none
CC1C(c2ccc(Cl)cc2)NC(c2ccc(Cl)cc2)C(C)C1(O)c1ccc(F)cc1 (configuration not stated)	none
COc1cccc(CN2CCN(C(=O)c3cccc(F)c3)CC2)c1OC	none
CCN1C(=O)c2cccc3c(NC(=O)c4ccc(Oc5ccccc5)cc4)ccc1c23	none
COc1ccc(N2C(=O)c3ccccc3NC2c2ccc(OC)c(OC)c2)cc1 (configuration not stated)	none
C=CCOc1c(Br)cc(/C=C2/N=C(c3ccccc3)OC2=O)cc1OC	none
COc1ccc(C(=O)Nc2ccc(C)cc2C)cc1OC	none
CCn1c2ccccc2c2cc(CN3CCN(C(=O)c4cccs4)CC3)ccc21	ER stress death 133
O=C1CC(c2ccccc2)CC2=C1C(c1ccc(-c3ccccc3)cc1)Nc1ccccc1N2 (configuration not stated)	none
CC1(C)CC(NS(=O)(=O)c2cccc([N+](=O)[O-])c2)CC(C)(C)N1	none
COc1ccc(C2CC(=O)C3=C(C2)Nc2ccccc2NC3c2ccc(SC)cc2)cc1OC (configuration not stated)	ER stress death 112.2
COc1cccc(N2C(=O)CC(N3CCN(C(c4ccccc4)c4ccccc4)CC3)C2=O)c1 (configuration not stated)	none
COc1ccc(C2CC(=O)C3=C(C2)Nc2ccccc2NC3c2cc(OC)c(OC)cc2OC)cc1 (configuration not stated)	none
COc1cc2c(cc1NCc1ccncc1)oc1ccccc12	ER stress death 93.4
CC(C)CC(=O)N1CCN(Cc2ccc3ccccc3c2)CC1	none
CCN1C(=O)c2cccc3c(NC(=O)c4ccc(C(=O)c5ccccc5)cc4)ccc1c23	none
O=C(NCCNC(=O)c1cccs1)c1cccs1	none
CC(=O)Nc1cc(-c2nc3cc(C)c(C)cc3o2)ccc1Cl	none
Cc1ccc(P(=O)(CSC(=N)N)c2ccc(C)cc2)cc1	ER stress death 58.4
